Compound activity deposited in PubChem BioAssay by Sanford-Burnham Center for Chemical Genomics.
KKLEB cytotox = cytotoxicity in KKLEB CF airway cells, primary screen, cytotoxicity control for CF NF-kB inhibitor project, cell-based, uHTS, fluorescence assay plates | 360,000 tested, 0.36% active | AID 602141, 2011 | activity change (cytotoxicity), % at 5 µM | KKLEB CF airway cells viability, ATPlite luminescence, overnight; active compounds read low; cells stimulated with P. aeruginosa culture filtrate;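 active = corrected activity change at or below -50% at 5 µM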
CF NFkB block = inhibitors of PAF-induced NF-kB signaling, primary screen, cell-based, GFP fluorescence, uHTS. KKLEB NF-kB-GFP reporter, GFP fluorescence overnight. inhibition, % at 5 µM. 360,000 tested, 0.86% active. AID 588850, 2011;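 active = at least 50% inhibition at 5 µM, scaled per plate between neutral and stimulator controls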;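 note: PAF is a Pseudomonas aeruginosa culture filtrate used as stimulus; plate controls were PAF-stimulated DMSO wells for no effect and unstimulated DMSO wells for full effect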
Peg3 prom inh = Peg3 promoter-driven luciferase inhibitors, primary screen, cell-based, HeLa, luciferase luminescence | HeLa PEG-Prom luciferase reporter, overnight | inhibition, % at 20 µM | 360,000 tested, 1.7% active | AID 588405, 2011;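 active = inhibition of at least 50% at 20 µM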
HIF-2a inh = HIF-2a reporter inhibitors, primary screen, luminescence, 786-0 RCC cells. 786-0 RCC cells HIF-2a reporter, luciferase luminescence, overnight. inhibition, % at 18.8 µM. 360,000 tested, 0.72% active;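 active = inhibition of the luminescence signal of 40% or more relative to plate controls, in a single-dose primary screen at 18.75 µM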
TWEAK-Fn14 inh = inhibitors of TWEAK-Fn14 signaling, primary screen, luciferase reporter cells, uHTS | TWEAK-stimulated Fn14 reporter cells, luciferase luminescence, 8 h | inhibition, % at 10 µM | 360,000 tested, 2% active | AID 1159606, 2016; in the data active = inhibition above about 50%
TROY NFkB inh = inhibitors of TROY-driven NF-kB signaling, primary screen, Q293 LMP1-TROYcd cells, NF-kB luciferase, uHTS; Q293 LMP1-TROYcd NF-kB luciferase reporter, 4 h; inhibition, % at 10 µM; 360,000 tested, 0.98% active; AID 1347056, 2019;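 active = compounds whose plate-normalised and pattern-corrected inhibition of the luciferase reporter signal at the single screening dose is 50% or more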
* = called active by the depositor. In the library only some 4% were active in any assay of this set; here they are far more common.

Results for CCNc1nc(NCC)n2c(SC(C(=O)Nc3cc(Cl)cc(Cl)c3)c3ccccc3)nnc2n1 (centres undefined) ?
KKLEB cytotox: -29.7; CF NFkB block: 35.1; Peg3 prom inh: 76.5*; HIF-2a inh: 20.3; TWEAK-Fn14 inh: 66.6*; TROY NFkB inh: 47.2

Results for CN1CCN(CCCNC(=O)c2ccc(/C=C3\Sc4ccccc4N(Cc4ccccc4F)C3=O)cc2)CC1 ?
KKLEB cytotox: 0.6; CF NFkB block: -7.3; Peg3 prom inh: 74.3*; HIF-2a inh: -5.1; TWEAK-Fn14 inh: -17.9; TROY NFkB inh: 34.1

What do the screens show for `COc1cc(OC)c2c(-c3ccccc3)cc(=O)oc2c1C(CCN1CCOCC1)c1ccc(N(C)C)cc1` (centres undefined)?
KKLEB cytotox: -11.3; CF NFkB block: 17.0; Peg3 prom inh: -2.5; HIF-2a inh: 0.4; TWEAK-Fn14 inh: 6.0; TROY NFkB inh: 2.4

Results for CC(C)N(C(C)C)S(=O)(=O)c1ccc(N2CCc3ccccc3C2)nc1 ?
KKLEB cytotox: -7.1; CF NFkB block: 15.6; Peg3 prom inh: -168.4; HIF-2a inh: -124.1; TWEAK-Fn14 inh: 58.0*; TROY NFkB inh: 49.4

What do the screens show for `O=C(Nc1cccc(S(=O)(=O)N2CCCC2)c1)c1ccc2c(=O)n3c(nc2c1)CCCCC3`?
KKLEB cytotox: 11.5; CF NFkB block: 7.3; Peg3 prom inh: -91.3; HIF-2a inh: -3.4; TWEAK-Fn14 inh: 56.5*; TROY NFkB inh: 27.6

Results for Cc1nnsc1NC(=O)OCc1ccc(C(C)(C)C)cc1 ?
KKLEB cytotox: 3.2; CF NFkB block: -6.5; Peg3 prom inh: -29.4; HIF-2a inh: -6.7; TWEAK-Fn14 inh: 56.0*

Results for O=C1NCCNC1c1ccccc1 (centres undefined) ?
KKLEB cytotox: -12.3; CF NFkB block: -13.4; Peg3 prom inh: -9.5; HIF-2a inh: 4.3; TWEAK-Fn14 inh: 6.6; TROY NFkB inh: 5.1

Results for CC(CNC(=O)c1cc(COc2ccc3ncccc3c2)on1)c1ccccc1 (centres undefined) ?
KKLEB cytotox: -21.6; CF NFkB block: 20.7; Peg3 prom inh: 48.1; HIF-2a inh: 23.7; TWEAK-Fn14 inh: 59.8*; TROY NFkB inh: 54.1*

Results for CC12CCC3C(CCC4N(CCO)CCC34C)C1CCC2O (centres undefined) ?
KKLEB cytotox: 1.7; CF NFkB block: 10.7; Peg3 prom inh: 1.2; HIF-2a inh: 21.5; TWEAK-Fn14 inh: 94.3*; TROY NFkB inh: -7.0

What do the screens show for `Fc1ccc(-c2cnn3c(-c4ccncc4)ccnc23)cc1`?
KKLEB cytotox: -14.7; CF NFkB block: 11.8; Peg3 prom inh: -125.3; HIF-2a inh: -154.5; TWEAK-Fn14 inh: 61.0*; TROY NFkB inh: -7.6

What do the screens show for `O=C1S/C(=C/c2ccc(N3CCOCC3)o2)C(=O)N1Cc1ccc(F)cc1`?
KKLEB cytotox: 15.9; CF NFkB block: -8.7; Peg3 prom inh: -2.4; HIF-2a inh: 4.6; TWEAK-Fn14 inh: -11.1; TROY NFkB inh: 2.5

Results for N/C(=N\N=C/c1ccc(F)cc1)N/N=C\c1ccc(F)cc1 ?
KKLEB cytotox: -16.3; CF NFkB block: -0.5; Peg3 prom inh: 23.2; HIF-2a inh: -99.3; TWEAK-Fn14 inh: -1.6; TROY NFkB inh: -6.4

Results for CC(C)OC(=O)c1ccc2ccc(-c3ccccc3)nc2c1 ?
KKLEB cytotox: -22.2; CF NFkB block: -26.2; Peg3 prom inh: -312.0; HIF-2a inh: -196.6; TWEAK-Fn14 inh: -7.8; TROY NFkB inh: -15.0

How did CC(C)C[C@H](NC(=O)OC(C)(C)C)C(=O)N[C@@H](CO)[C@H](O)[C@@H]1C[C@@H]1C(=O)N(C)C do in these assays?
KKLEB cytotox: 9.5; CF NFkB block: -1.3; Peg3 prom inh: 2.0; HIF-2a inh: 12.1; TWEAK-Fn14 inh: 11.3; TROY NFkB inh: 1.1

What do the screens show for `C[C@H]1CN([C@@H](C)CO)C(=O)c2cccc(NC(=O)Nc3ccc(C(F)(F)F)cc3)c2O[C@@H]1CN(C)Cc1ccc(Cl)c(Cl)c1`?
KKLEB cytotox: -48.4; CF NFkB block: 67.8*; Peg3 prom inh: 97.0*; HIF-2a inh: -35.7; TWEAK-Fn14 inh: 17.8; TROY NFkB inh: 2.4
